Assay [1] in a line: small molecules captured by biotinylated probe aFSTL3 – biochemical, small-molecule microarray, fluorescence 635/667, stem cell growth factor project, primary screen (AID 1064).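 Note: measures binding of the biotinylated anti-FSTL3 antibody to printed compounds.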 The settings on record: higher = more signal.
The nature of assay [2]: binders from COS7 lysate, DM2A8 probe, primary screen, torsin A project, cell lysate, small-molecule microarray, fluorescence 635/667 (AID 1065). The settings on record: higher = more signal, COS7 lysate expressing mutant human TOR1A.
Assay [3] can be described thus: small molecules captured by biotinylated probe aFGF2 – biochemical, small-molecule microarray, fluorescence 635/667, stem cell growth factor project, primary screen (AID 1067).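 Note: measures binding of biotinylated aFGF2 protein to printed compounds on slides; z-score merges feature fluorescence and signal-to-noise across triplicate slides.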 The conditions noted are these: higher = more signal.
Assay [4] can be described thus: small molecules captured by biotinylated probe aFGF10 – biochemical, small-molecule microarray, fluorescence 635/667, stem cell growth factor project, primary screen (AID 1071).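 Note: score merges 667 nm spot intensity and signal to noise from triplicate slides.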 The settings on record: higher = more signal.
For assay [5], the target named is Neurogenic locus notch homolog protein 2 (Homo sapiens) (UniProt Q04721). Kind of assay: small molecules binding Notch2 protein – biochemical, small-molecule microarray, 635 nm fluorescence, stem cell growth factors, primary screen (AID 1073). The settings on record: higher = more signal.
For assay [6], the target named is Pro-neuregulin-1, membrane-bound isoform (Homo sapiens) (UniProt Q02297). Kind of assay: small molecules binding neuregulin-1 protein – biochemical, small-molecule microarray, fluorescence 635/667, psychiatric disease protein project, primary screen (AID 1075).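 Note: score combines 667 nm spot fluorescence with signal to noise.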 The conditions noted are these: NRG1 binding, 635 nm fluorescence, higher = more signal.
In assay [7] the test system is Neuregulin-1 EGF-like domain. The assay can be described thus: small molecules binding NRG1 EGF domain – biochemical, small-molecule microarray, 635 nm fluorescence, primary screen (AID 1081).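 Note: binding of the protein to compounds printed on small-molecule microarray slides.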 The conditions noted are these: higher = more signal.
Assay [8] can be described thus: FRG1 expression reporter modulators in myotubes – cell-based, C2C12 myotubes, firefly/Renilla luciferase, luminescence, FRG1 inhibition for FSHD, primary screen (AID 1084). The settings on record: FRG1 promoter luciferase, higher = more signal, called active from +8 up or from −8 down.
Assay [9] in a line: small molecules captured by biotinylated probe aFST – biochemical, small-molecule microarray, fluorescence 635/667, stem cell growth factor project, primary screen (AID 1086).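 Note: score merges 667 nm fluorescence with signal-to-noise of each printed compound spot.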 The conditions noted are these: higher = more signal.
Assay [10] is described as follows: binders of probe aHhip on microarray, primary screen, stem cell growth factor project, biochemical, small-molecule microarray, fluorescence 635/667 (AID 1087).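 Note: score merges spot fluorescence at 667nm with spot signal to noise ratio.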 The settings on record: higher = more signal.
For assay [11], the system named is PRMT1 (protein arginine N-methyltransferase 1). Kind of assay: small molecules binding arginine methyltransferase PRMT1 – biochemical, small-molecule microarray, 635 nm fluorescence, primary screen (AID 1088).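 Note: binding of Prmt1 protein to compounds spotted on small-molecule microarray slides.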 The settings on record: higher = more signal.
Assay [12] in a line: growth effects on S. cerevisiae YJM789 – YJM789 clinical isolate, OD600, 24 h, basal, primary screen (AID 1089).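 Note: growth of clinical yeast isolate S. cerevisiae YJM 789 seeded 1000 cells per well; test concentration not given here.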 The settings on record: higher = more signal, called active from +8 up or from −8 down.
Assay [13] can be described thus: S. pombe growth modifiers, basal conditions – strain 972, OD600, 24 h, no modulator, primary screen (AID 1090).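 Note: basal condition with compound alone and no growth modifier present; test concentration not given here.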 The conditions noted are these: S. pombe 972 growth, higher = more signal, called active from +8 up or from −8 down.
The nature of assay [14]: budding yeast growth modifiers under rapamycin – strain BY4716, OD600, 96 h, primary screen (AID 1091). Note: test concentration not given here. The conditions noted are these: S. cerevisiae BY4716 + rapamycin, higher = more signal, called active from +8 up or from −8 down.
The target in assay [15] is Torsin-1A-interacting protein 2 (Homo sapiens) (UniProt Q8NFQ8). Kind of assay: small molecules binding lysate-expressed LULL1 – cell lysate, human LULL1 lysate, 635/667 nm fluorescence, primary screen (AID 1092).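 Note: probe is lysate of COS7 cells overexpressing human LULL1; score merges per-feature 667 nm fluorescence with signal-to-noise.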 The settings on record: small-molecule microarray, hLULL1 lysate binding, 635 nm fluorescence; higher = more signal.
Assay [16] in a line: optical density change of DRC41 E. coli – strain DRC41, OD650, 24 h, E. coli filamentation project, primary screen (AID 1093).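 Note: MC1000 strain lacking acrAB efflux and sulA so SOS filamentation is blocked; test concentration not given here.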 The conditions noted are these: E. coli DRC41 growth, higher = more signal, called active from +8 up or from −8 down.
A short description of assay [17]: probe aLefty2 binding to arrayed compounds – biochemical, biotinylated probe, 635/667 nm fluorescence, primary screen (AID 1094).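 Note: score merges spot fluorescence near 667 nm with spot signal-to-noise ratio.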 The conditions noted are these: small-molecule microarray, higher = more signal.
The subject of assay [18] is Noggin (protein binding on small-molecule microarray). The assay can be described thus: small molecules binding Noggin protein – biochemical, 635/667 nm fluorescence, primary screen (AID 1095).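 Note: score merges 667 nm feature fluorescence with signal to noise over triplicate slides.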 The settings on record: 635 nm fluorescence, higher = more signal.
For assay [19], the target named is Neurogenic locus notch homolog protein 3 (Homo sapiens) (UniProt Q9UM47). The assay can be described thus: small molecules binding NOTCH3 protein – biochemical, 635/667 nm fluorescence, primary screen (AID 1096). The conditions noted are these: small-molecule microarray, 635 nm fluorescence, higher = more signal.
Assay [20] can be described thus: probe aEGFR binding to arrayed compounds – biochemical, biotinylated probe, 635/667 nm fluorescence, primary screen (AID 1097).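 Note: probe is a biotinylated anti-EGFR antibody binding compounds printed on slides; score combines fluorescence near 667 nm and signal to noise of each spot.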 The settings on record: small-molecule microarray, higher = more signal.

The source made the active and inactive calls.

Chain of Pro-neuregulin-1, membrane-bound isoform (Homo sapiens) (Q02297 whole entry, looked up, the tested form may be a part, canonical isoform): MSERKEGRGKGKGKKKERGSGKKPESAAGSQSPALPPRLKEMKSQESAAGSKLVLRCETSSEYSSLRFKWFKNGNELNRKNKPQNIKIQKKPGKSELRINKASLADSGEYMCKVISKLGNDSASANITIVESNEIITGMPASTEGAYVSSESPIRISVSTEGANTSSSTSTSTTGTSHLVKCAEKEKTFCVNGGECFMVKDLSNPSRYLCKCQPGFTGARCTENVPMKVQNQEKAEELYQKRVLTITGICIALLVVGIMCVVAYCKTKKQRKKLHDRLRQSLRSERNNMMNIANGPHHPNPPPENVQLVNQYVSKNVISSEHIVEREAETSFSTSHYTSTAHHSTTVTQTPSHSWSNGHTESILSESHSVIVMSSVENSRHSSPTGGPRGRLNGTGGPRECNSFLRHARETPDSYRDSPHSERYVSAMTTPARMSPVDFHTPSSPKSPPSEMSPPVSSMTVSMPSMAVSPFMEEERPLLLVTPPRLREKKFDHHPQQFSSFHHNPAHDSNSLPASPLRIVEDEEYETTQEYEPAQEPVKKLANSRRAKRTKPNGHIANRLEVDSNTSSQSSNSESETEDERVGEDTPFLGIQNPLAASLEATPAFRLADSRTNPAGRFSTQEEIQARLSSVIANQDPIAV
Chain of Neurogenic locus notch homolog protein 2 (Homo sapiens) (Q04721 whole entry, looked up, canonical isoform): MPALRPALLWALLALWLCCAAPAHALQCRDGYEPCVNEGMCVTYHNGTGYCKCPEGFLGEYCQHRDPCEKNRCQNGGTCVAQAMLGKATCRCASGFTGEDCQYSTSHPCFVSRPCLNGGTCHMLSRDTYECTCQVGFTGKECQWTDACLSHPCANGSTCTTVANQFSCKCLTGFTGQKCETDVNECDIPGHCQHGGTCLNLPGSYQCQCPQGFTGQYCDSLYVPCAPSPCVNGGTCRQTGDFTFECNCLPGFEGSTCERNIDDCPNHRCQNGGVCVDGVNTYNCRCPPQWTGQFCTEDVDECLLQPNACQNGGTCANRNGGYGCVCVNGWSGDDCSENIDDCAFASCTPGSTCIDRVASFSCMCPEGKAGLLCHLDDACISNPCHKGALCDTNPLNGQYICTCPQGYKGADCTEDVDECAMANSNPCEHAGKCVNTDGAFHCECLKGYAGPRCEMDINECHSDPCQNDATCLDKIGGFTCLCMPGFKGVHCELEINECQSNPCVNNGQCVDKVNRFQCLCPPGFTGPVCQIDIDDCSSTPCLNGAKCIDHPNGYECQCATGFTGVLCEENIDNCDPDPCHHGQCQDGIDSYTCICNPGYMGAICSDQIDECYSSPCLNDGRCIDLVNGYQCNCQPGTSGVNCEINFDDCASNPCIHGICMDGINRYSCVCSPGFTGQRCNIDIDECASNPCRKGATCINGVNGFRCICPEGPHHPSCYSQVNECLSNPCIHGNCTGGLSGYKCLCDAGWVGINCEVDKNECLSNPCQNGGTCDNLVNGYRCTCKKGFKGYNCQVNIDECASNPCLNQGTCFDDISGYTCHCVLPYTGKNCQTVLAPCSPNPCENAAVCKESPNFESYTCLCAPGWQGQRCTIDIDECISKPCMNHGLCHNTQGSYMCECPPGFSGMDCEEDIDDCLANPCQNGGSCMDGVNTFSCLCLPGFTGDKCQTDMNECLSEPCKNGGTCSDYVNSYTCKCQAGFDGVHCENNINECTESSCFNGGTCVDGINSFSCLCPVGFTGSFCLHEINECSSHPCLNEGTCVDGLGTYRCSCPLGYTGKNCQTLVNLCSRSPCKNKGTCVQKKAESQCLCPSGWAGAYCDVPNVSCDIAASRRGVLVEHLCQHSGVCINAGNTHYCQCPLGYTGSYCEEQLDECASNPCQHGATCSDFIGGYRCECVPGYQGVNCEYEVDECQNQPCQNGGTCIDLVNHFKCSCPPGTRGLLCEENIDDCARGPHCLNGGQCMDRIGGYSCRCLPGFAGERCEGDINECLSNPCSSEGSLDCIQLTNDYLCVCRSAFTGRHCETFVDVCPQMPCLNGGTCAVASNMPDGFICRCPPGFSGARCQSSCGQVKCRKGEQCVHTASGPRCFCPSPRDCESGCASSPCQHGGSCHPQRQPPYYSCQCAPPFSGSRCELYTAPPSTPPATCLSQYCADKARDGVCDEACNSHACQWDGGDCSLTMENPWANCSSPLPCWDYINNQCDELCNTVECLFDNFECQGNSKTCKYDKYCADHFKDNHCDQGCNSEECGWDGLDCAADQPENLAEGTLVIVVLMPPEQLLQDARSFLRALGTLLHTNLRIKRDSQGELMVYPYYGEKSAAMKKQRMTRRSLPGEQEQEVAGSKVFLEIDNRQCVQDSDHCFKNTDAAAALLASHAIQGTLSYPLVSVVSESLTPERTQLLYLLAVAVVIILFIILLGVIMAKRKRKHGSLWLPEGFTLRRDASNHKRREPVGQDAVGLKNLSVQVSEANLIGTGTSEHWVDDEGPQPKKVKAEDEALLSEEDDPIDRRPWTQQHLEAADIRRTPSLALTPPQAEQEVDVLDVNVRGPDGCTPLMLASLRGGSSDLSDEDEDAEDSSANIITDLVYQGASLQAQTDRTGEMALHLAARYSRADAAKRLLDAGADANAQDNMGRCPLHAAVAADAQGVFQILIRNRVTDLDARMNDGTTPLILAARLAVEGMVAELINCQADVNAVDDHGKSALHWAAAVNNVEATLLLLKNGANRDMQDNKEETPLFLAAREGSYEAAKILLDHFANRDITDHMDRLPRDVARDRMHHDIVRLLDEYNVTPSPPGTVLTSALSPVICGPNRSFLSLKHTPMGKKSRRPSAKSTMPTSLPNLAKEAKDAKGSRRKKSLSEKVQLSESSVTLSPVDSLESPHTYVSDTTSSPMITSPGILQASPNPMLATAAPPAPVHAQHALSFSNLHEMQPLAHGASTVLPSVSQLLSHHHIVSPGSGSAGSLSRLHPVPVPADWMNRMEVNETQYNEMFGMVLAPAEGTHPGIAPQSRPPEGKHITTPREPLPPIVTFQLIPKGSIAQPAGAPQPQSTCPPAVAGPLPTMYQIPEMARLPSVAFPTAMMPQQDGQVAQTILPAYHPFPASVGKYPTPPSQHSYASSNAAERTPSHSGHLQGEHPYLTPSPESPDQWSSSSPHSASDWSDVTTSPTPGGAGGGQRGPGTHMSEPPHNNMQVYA
Chain of Torsin-1A-interacting protein 2 (Homo sapiens) (Q8NFQ8 whole entry, looked up): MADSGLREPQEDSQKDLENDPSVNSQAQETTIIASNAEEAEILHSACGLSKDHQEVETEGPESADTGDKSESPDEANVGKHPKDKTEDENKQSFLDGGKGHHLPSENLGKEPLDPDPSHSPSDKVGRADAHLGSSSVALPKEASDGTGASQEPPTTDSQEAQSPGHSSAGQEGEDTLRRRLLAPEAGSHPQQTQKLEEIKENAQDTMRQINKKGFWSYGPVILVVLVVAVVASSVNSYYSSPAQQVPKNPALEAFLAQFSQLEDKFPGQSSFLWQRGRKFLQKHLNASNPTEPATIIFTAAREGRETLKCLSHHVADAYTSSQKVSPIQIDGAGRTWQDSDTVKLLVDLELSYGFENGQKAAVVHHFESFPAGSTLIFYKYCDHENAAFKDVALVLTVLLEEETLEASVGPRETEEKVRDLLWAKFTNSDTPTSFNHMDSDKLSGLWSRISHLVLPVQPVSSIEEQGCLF

Consider `COc1ccc(COC(=O)NN=C2C[C@@H](O)[C@@H](O)[C@@H]3[C@@H]4C(=O)N(C[C@@H]5CCCO5)C(=O)[C@@H]4CC[C@@H]23)cc1`, for which the composite z-score in [1] was -0.227; in assay [2], 0.359; in [3], -0.156; in assay [4], 0.878; in [5], -0.0739; in [6], 0.393. The composite z-score was 0.775 in [7]; 0.0269 in [9]; -0.117 in assay [10]; 0.674 in [11]; 0.486 in assay [15]; -0.145 in assay [17]. The composite z-score in assay [18] is 0.585; in [19] it was 0.106; in assay [20], -0.1. For the same molecule, the z-score in assay [8] is -0.913 (inactive); in assay [12], 0.137 (inactive); in assay [13], 0.467 (inactive); in assay [14] it was -0.389 (inactive); in assay [16], 0.859 (inactive).

Turning to `CCOC(=O)[C@H](CC(C)C)NC(=O)CCC1CC(OC(=O)NCCc2ccc(F)cc2)CC2(CCCC(COC(=O)NCCOC)O2)O1` (stereo not given in full), the composite z-score in [1] is 0.12; in assay [2], 0.305; in assay [3], -0.043; in [4] it was 0.862; in assay [5] it was 1.15; in [6], 0.32. For the same molecule, the composite z-score in [7] was 1.13; in assay [9], 0.158; in assay [10], 0.0092; in assay [11] it was 1.41; in assay [15], 1.7; in assay [17], -0.025. Besides, the composite z-score is 0.382 in assay [18], 0.998 in assay [19] and -0.0975 in assay [20]. Further, the z-score in [8] is 1.44 (inactive); in assay [12], 0.513 (inactive); in [13], 1.13 (inactive); in [14], 1.5 (inactive); in assay [16], -1.02 (inactive).

For `CC(=O)OC[C@H]1O[C@H](CC=NOCC[C@@H]2C=C[C@H](OC(C)=O)[C@@H](COC(C)=O)O2)C=C[C@@H]1OC(C)=O`, the composite z-score in [1] is -0.544; in assay [2], 1.16; in assay [3], -0.13; in assay [4] it was 0.414; in [5] it was 0.29; in [6], -0.254. Further, the composite z-score in [7] stood at 0.537; in assay [9], 0.425; in [10] it was 0.0623; in [11] it was 1.46; in [15] it was 0.137; in assay [17] it was 0.0024. Besides, the composite z-score in assay [18] is 0.772; in [19], 0.757; in [20] it was 0.0707. The z-score was 1.06 (inactive) in [8]; -0.996 (inactive) in [12]; 0.526 (inactive) in assay [13]; -0.0043 (inactive) in assay [14]; 0.712 (inactive) in assay [16].

Consider `CCO[C@H](c1cc(OC)cc([N+](=O)[O-])c1OC)[C@H](C)[C@@H](OC)[C@H](C)C=CCC(=O)OC`, for which the composite z-score was 0.0456 in assay [1]; 0.32 in assay [2]; -0.0241 in assay [3]; -0.105 in assay [4]; 0.174 in assay [5]; 0.339 in assay [6]. In addition, the composite z-score was 0.66 in assay [7]; 0.414 in [9]; -0.317 in assay [10]; 0.836 in assay [11]; 0.945 in assay [15]; 0.0632 in assay [17]. The values for the composite z-score in [18], in assay [19] and in [20] were -0.0645, 1.06 and -0.0069, respectively. The z-score was -0.0602 (inactive) in [8]; 0.443 (inactive) in assay [12]; -0.463 (inactive) in assay [13]; -0.604 (inactive) in assay [14]; -0.466 (inactive) in [16].

As to `COC(=O)[C@H](C)NC(=O)CCC1CC(OC(=O)NCc2ccc3c(c2)OCO3)CC2(CCCC(COC(=O)NCCc3ccc(Cl)cc3)O2)O1` (stereo not given in full), the composite z-score in assay [1] is -0.592; in assay [2], -0.406; in [3] it was -0.0812; in assay [4], 0.218; in [5] it was 0.576; in assay [6] it was 0.212. The composite z-score in [7] was 0.562; in assay [9] it was 0.17; in assay [10], -0.126; in [11], 0.898; in assay [15], 0.945; in assay [17], -0.14. The composite z-score in assay [18] is 0.621; in [19] it was 0.67; in assay [20], -0.0675. Further, the z-score in assay [8] is 0.628 (inactive); in assay [12], 0.341 (inactive); in assay [13], 0.744 (inactive); in [14], -0.529 (inactive); in assay [16], 0.181 (inactive).

For the molecule `CO[C@@H]1C=CCC(=O)N[C@@H](C)C(=O)OC[C@@H](NS(=O)(=O)c2ccc(C)cc2)[C@H](C)C=CCC(=O)OC[C@H]1C`, the composite z-score in [1] is -0.296; in assay [2], 0.43; in [3], -0.238; in [4] it was 0.199; in assay [5] it was -0.765; in assay [6], -0.589. Further, the composite z-score in [7] was -0.919; in assay [9], -0.0849; in [10], 0.21; in assay [11] it was 0.375; in [15] it was -1.35; in assay [17], -0.15. The composite z-score in assay [18] is 0.98; in assay [19] it was -0.381; in assay [20], -0.123. Besides, the z-score is -1.04 (inactive) in assay [8]; -0.413 (inactive) in [12]; -0.266 (inactive) in assay [13]; -0.411 (inactive) in assay [14]; 0.0927 (inactive) in assay [16].

As to `CO[C@H]1COC(=O)[C@H](CCSC)NC(=O)CC=C[C@@H](C)[C@H](OC)COC(=O)[C@@H](OCc2ccccc2)C=C[C@@H]1C`, the composite z-score in assay [1] is -0.459; in assay [2], 0.633; in [3], -0.188; in assay [4], 0.227; in assay [5], 0.133; in [6] it was -0.388. Moreover, the composite z-score in [7] is 0.597; in assay [9], -0.276; in [10], -0.134; in assay [11], 1.56; in assay [15] it was -1.05; in assay [17], -0.0131. For the same molecule, the values for the composite z-score in assay [18], in [19] and in assay [20] were 1.39, 0.472 and -0.0531, respectively. Also, the z-score was 0.306 (inactive) in assay [8]; -0.772 (inactive) in assay [12]; -0.282 (inactive) in assay [13]; -1.65 (inactive) in assay [14]; -0.317 (inactive) in [16].

On to `CCOC(=O)[C@H](CC(C)C)NC(=O)CCC1CC(OC(=O)NCc2ccc3c(c2)OCO3)CC2(CCCC(COC(=O)NCCc3ccccc3OC)O2)O1` (stereo not given in full), for which the composite z-score in assay [1] was -0.693; in [2] it was 0.309; in assay [3], -0.085; in [4] it was 0.554; in assay [5], 1.26; in assay [6] it was 0.53. In addition, the composite z-score in [7] was 0.978; in [9], 0.14; in assay [10], -0.15; in assay [11] it was 1.34; in [15] it was 1.99; in [17], -0.136. Moreover, the composite z-score in [18] was 0.474; in assay [19], 1.11; in assay [20], -0.0177. The z-score was 1.01 (inactive) in assay [8]; -0.156 (inactive) in [12]; 0.249 (inactive) in assay [13]; 0.947 (inactive) in [14]; -0.133 (inactive) in [16].

Regarding `C[C@@H]1CC[C@H]2C(=O)N3[C@@H](CC[C@@H](C)[C@@H]3c3ccc(Br)cc3)C(=O)N2[C@H]1c1ccc(Br)cc1`, the composite z-score is -0.241 in [1]; 0.318 in [2]; -0.131 in assay [3]; 0.3 in assay [4]; 0.599 in assay [5]; -0.0193 in assay [6]. Also, the composite z-score in assay [7] was 0.354; in [9], 0.343; in assay [10], -0.173; in assay [11], -0.455; in [15], 0.241; in [17] it was -0.0865. The composite z-score in assay [18] is 0.259; in [19], 0.305; in [20] it was -0.0987. Besides, the z-score in assay [8] is -0.469 (inactive); in [12], -0.275 (inactive); in assay [13], -4.1 (inactive); in assay [14], 0.805 (inactive); in assay [16], -0.19 (inactive).

(Values after PubChem BioAssay.)
